Source: PubChem BioAssay (several laboratories)
Hits are enriched below; roughly 1.3% of the tested compounds scored in any of these assays.
PKA-R1A activ = PKA-R1A complex activation; P00514+P68181; PKA-R1A dissociation, Cy5-IP20 fluorescence polarization; scaled: DMSO 0%, 113 µM cGMP 100%; 340,000 compounds, 0.083% hits; activation, % at 11.4 µM;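 active means percent activation above the mean of all tested compounds plus 3 SD, cut at about 19% in these data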;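 further: higher means more PKAc released from R1A so a rise in polarization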
Rpn11 block = inhibitors of human proteasome Rpn11. 360,000 compounds, 0.59% hits. O00487. human 26S proteasome, Ub4-pepOG fluorescence polarization; 20S core pre-blocked with epoxomicin. calls only at 20 µM. AID 588493;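 active means inhibition at 20 µM, scaled to each plate's controls, above about 33%, limit read from the data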
Target sequence (O00487 whole entry, looked up): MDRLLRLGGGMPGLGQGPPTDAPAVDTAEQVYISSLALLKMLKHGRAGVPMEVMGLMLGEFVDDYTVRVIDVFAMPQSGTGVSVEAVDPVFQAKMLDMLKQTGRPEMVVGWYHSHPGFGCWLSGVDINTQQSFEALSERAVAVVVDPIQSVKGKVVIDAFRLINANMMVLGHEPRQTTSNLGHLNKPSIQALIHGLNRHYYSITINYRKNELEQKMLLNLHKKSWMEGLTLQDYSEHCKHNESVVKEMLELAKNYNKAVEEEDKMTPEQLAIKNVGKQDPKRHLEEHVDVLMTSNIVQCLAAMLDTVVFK
Neddyl block = cullin neddylation inhibition; inhibition, % at 25 µM; P61081+Q13564; AID 651699; 360,000 compounds, 0.58% hits; TR-FRET cullin neddylation, biochemical; in the data active means inhibition above about 36%
PKA-R2B act = activates the human PKA-R2B holoenzyme complex; P22694+P31323; PKA-R2B holoenzyme dissociation, Cy5-IP20 fluorescence polarization; R2B truncated from residue 108, S112A mutant; 0% DMSO only, 100% 113 µM cGMP; activation, % at 11.4 µM; 340,000 compounds, 0.079% hits; AID 504700;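 active means activation above a cutoff set at the mean over all compounds plus 3 SD, cut at about 18% in these data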;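 further: higher means more holoenzyme dissociation and a rise in polarization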
Rpn11 inh conf = confirmation of human proteasome Rpn11 inhibitors; AID 602318; shares compounds with Rpn11 block; 1,900 compounds, 29% hits; inhibition, % at 20 µM; purified human 26S proteasome, Ub4-pepOG fluorescence polarization; proteasome pretreated with epoxomicin
MMP-2 inh = counter-screen for RPN11 inhibitors: inhibition of human MMP-2 | shares compounds with Rpn11 block | recombinant MMP-2, FRET peptide cleavage fluorescence | AID 602330 | 1,900 compounds, 4% hits | inhibition, % at 20 µM;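 further: human MMP-2 activated beforehand with APMA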
Thrombin inh = blocks bovine thrombin, flagging nonselective RPN11 hits; shares compounds with Rpn11 block; 1,900 compounds, 13% hits; inhibition, % at 20 µM; AID 602333; bovine thrombin cleavage of Ub4-pepOG, fluorescence polarization;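 active means mean inhibition at least 40% at 20 µM, or signal 3 deviations below plate average, so some actives read negative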;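 further: plate controls were thrombin with DMSO for no effect and buffer wells lacking thrombin for full effect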
An asterisk follows results filed as active; i = inactive; . = no result given; + = active, no number. Unless noted, no stated cut-off is given here; in the data, active means inhibition above about 40%; inactive means the rest.

SMILES | PKA-R1A activ | Rpn11 block | Neddyl block | PKA-R2B act | Rpn11 inh conf | MMP-2 inh | Thrombin inh
Cc1ccc(-c2ccc(/C=C/C(=O)c3ccccc3)o2)cc1 | -4.2 | + | -0.8 | -7.8 | 28.4 | -15.0 | -2.0
CC(C(=O)O)N(c1ccccc1Cl)S(C)(=O)=O (stereo not drawn) | -18.3 | i | -6.3 | -0.1 | . | . | .
CCC(=O)N1CCc2cc(S(=O)(=O)N3CCc4ccccc4C3)ccc21 | -5.2 | + | -2.3 | -1.1 | 7.8 | 6.1 | 10.5
CCC(C)C(=O)Nc1nc(C)c(-c2csc(Nc3ccc(Cl)cc3)n2)s1 (stereo not drawn) | -7.4 | + | -44.4 | -3.8 | 19.6 | 13.7 | -6.1
Cc1cc(NS(=O)(=O)c2ccc(Nc3nc(-c4sc(N)nc4C)cs3)cc2)no1 | -1.4 | + | -21.6 | -7.1 | 23.9 | 28.4 | -11.0
COc1ccc(N2C(=O)CCC(C(=O)NCc3ccccn3)C2c2ccc(OC)c(OC)c2)cc1 (stereo not drawn) | -6.7 | i | 3.8 | -9.3 | . | . | .
CCCC(c1nnnn1CC(=O)OCC)N(Cc1cc2ccc(C)cc2[nH]c1=O)C1CCCC1 (stereo not drawn) | 1.7 | i | 19.4 | -2.6 | . | . | .
COc1ccc(/C=c2/sc3n(c2=O)C(c2ccccc2OC)C2=C(N=3)c3ccccc3CC2)cc1O (stereo not drawn) | -10.4 | + | 15.7 | -0.1 | 24.5 | 23.4 | 0.2
O=C(Cn1cnc2c(nnn2-c2ccccc2)c1=O)NCc1ccc(F)cc1 | 6.3 | + | -4.6 | 6.0 | 61.4* | 45.6* | -8.1
N#C/C(=C(/O)CSc1ncn[nH]1)c1nc2ccccc2[nH]1 | -10.2 | i | 25.6 | -6.2 | . | . | .
CC(C)(C)C(=O)Cn1ncc(Br)c(Br)c1=O | -10.3 | i | -382.0 | -6.6 | . | . | .
CCOC(=O)C1=C(C)N=c2s/c(=C\c3ccc(OCC(=O)O)cc3)c(=O)n2C1c1ccc(Cl)cc1 (stereo not drawn) | -2.0 | + | 9.1 | 2.8 | 91.1* | -10.9 | 19.8
CC(C)(C)OC(=O)n1cccc1/C=C1\c2ccccc2C(=O)N1c1ccccc1 | 15.7 | + | 42.5* | -2.0 | 33.8 | 21.2 | 7.2
CN1CCN(S(=O)(=O)c2ccc3c(c2)oc(=O)n3C)CC1 | 3.3 | + | 3.2 | -7.2 | 18.2 | -33.4 | 11.1
COC(=O)C1C(O)=C(C=NCc2ccccc2)C(=O)CC1(C)C (stereo not drawn) | -17.2 | i | -3.3 | -0.7 | . | . | .
COC(=O)c1ccccc1NC(=O)CN1CCN(Cc2ccccc2)CC1 | -3.6 | + | 3.5 | 2.6 | -24.5 | 5.9 | -25.5
COc1cccc2sc3cc(C#Cc4ccccn4)ccc3c(=O)c12 | -3.7 | i | -101.0 | 11.3 | . | . | .
COc1ccc(-c2nnc(SCC(=O)NCc3cccs3)n2C)cc1 | -19.3 | i | 2.4 | -6.7 | . | . | .
S=c1nc(C2CC2)n(-c2ccccc2)[nH]1 | 2.2 | i | 1.0 | -3.4 | . | . | .
O=C(O)c1ccc(COc2ccccc2C=C2C(=O)c3ccccc3C2=O)cc1 | -0.8 | + | -8.7 | -17.9 | 65.9* | -18.0 | 14.8
CCOc1cc(/C=C2\SC(=S)N(NC(=O)c3cccnc3)C2=O)ccc1O | . | + | -40.2 | . | 83.3* | -0.8 | 62.0*
Cc1ccc(C)c(Cn2c(C)nc3c(sc(=S)n3-c3ccccc3)c2=O)c1 | -6.6 | i | -2.3 | -10.0 | . | . | .
COc1ccccc1N1C(=O)S/C(=C\c2ccc(C)s2)C1=O | -0.2 | + | 4.6 | -6.2 | 56.8* | -28.2 | 21.8
Cc1c(Cc2ccccc2)sc(NC(=O)/C=C/c2cccc3ccccc23)c1C(N)=O | 0.9 | + | 37.3 | -4.7 | -5.8 | -8.2 | -33.3
COc1ccc(C(=O)NC[C@H]2O[C@@H](n3cnc4c(N)ncnc43)[C@H](O)[C@@H]2O)cc1OC | . | i | -4.7 | . | . | . | .
Cc1noc(C)c1NC(=O)Nc1cccc2c1O[C@H](CN(C)C(=O)Nc1ccc3c(c1)OCO3)[C@@H](C)CN([C@H](C)CO)C2=O | 4.5 | i | 2.2 | 2.8 | . | . | .
NNC(=O)COc1ccc(F)cc1 | 0.9 | + | 8.1 | 5.1 | 0.6 | -24.9 | 0.1
